# ChEMBL document CHEMBL3988442, “University of Dundee, Small-Polar-MMV Screening Library” (2021)
# Out of some 48,000 compounds screened, about 13,000 (27%) showed an effect of 50% or more. This is one part of the list.
# System: Wolbachia pipientis
# Experiment: Anti-Wolbachia Cell-Based Screen
# Type: functional
# Parameters: scale not given: in the data most compounds retested in dose-response had high values
# Details: 5 µM
row,SMILES,Percent Effect
1,CC(C)N1CCN(C(=O)c2ccccc2NCc2cccnc2)CC1,80.75%
2,NC(=O)CN(C(=O)Cc1cccc(C(F)(F)F)c1)C1CCCC1,0.7845%
3,CCc1ccc(C(=O)O)cc1S(=O)(=O)Nc1c(C)ccn(C)c1=O,6.747%
4,Cc1cc2cc(CNC3CCN(CC4CCOC4)CC3)oc2cc1C (centres undefined),-8.178%
5,N[C@@H](Cc1c[nH]cn1)C(=O)N1CCC(Oc2ccc(Cl)cc2)CC1,129.2%
6,CCN1CC2(CC1=O)CN(Cc1cccs1)CCN(C(=O)C(C)C)C2 (centres undefined),9.795%
7,O=C(Nc1cnn(CC(=O)N2CCCCO2)c1)c1ccccn1,-7.331%
8,CCOc1ccc(C#N)cc1NC(=O)N1CCOC(C(N)=O)C1 (centres undefined),8.32%
9,O=C(CC1CC1)N1CCCC2(CCC(=O)N2CC2CC2)CC1 (centres undefined),113.9%
10,CCN(CC)Cc1cc(C(=O)N2CC(C)(C)[C@@](C)(O)C2)c(C)o1,-3.4%
11,COc1ccc2c(c1)C1(CCN(Cc3ccccn3)CC1)N(C)CC2.O=C(O)C(F)(F)F.O=C(O)C(F)(F)F,-3.791%
12,Cc1noc(CCNS(=O)(=O)N2CCCC2c2ccc(C)o2)n1 (centres undefined),4.735%
13,CN1CCN(C(=O)c2n[nH]c3c2CN(Cc2nccs2)CC3)CC1,-8.434%
14,Cc1ccc(C(C(=O)N2CCN(C(=O)c3ccc[nH]3)CC2)N(C)C)cc1 (centres undefined),1.987%
15,CC(=O)N1CCC(N2CCN3C(=O)N(c4ccccc4)C[C@H]3C2)CC1,-6.558%
16,CC(=O)c1c(F)cccc1NC1CCN(S(=O)(=O)C2CC2)CC1,15.22%
17,CCN1CC2(CC1=O)CN(Cc1ccco1)CCN(C(=O)N(C)C)C2.O=C(O)C(F)(F)F (centres undefined),1.855%
18,CC(C)(C)c1ccc(C2(C(=O)NCCCS(C)(=O)=O)CC2)cc1,-6.927%
19,O=C(O)C(F)(F)F.O=C([C@@H]1COC[C@H]2CN(C3CCOCC3)C[C@H]21)N1CCOCC1,8.462%
20,CN(C)C(=O)c1nc2c(n1C)CCN(Cc1ccccc1)C2,0.7909%
21,Cc1cnn(CC2CN(Cc3cccc(OC(C)C)c3)CCO2)c1 (centres undefined),92.31%
22,CCc1ccccc1OC1CN(C(=O)c2ccnc(OC)c2)C1,-7.047%
23,CCn1nc(C)cc1C(=O)NCc1nc(C)no1,111.2%
24,O=C(Cc1cc2c(cc1Br)OCCO2)NC1CCS(=O)(=O)C1 (centres undefined),-27.59%
25,CCCn1cc(-c2ccnc(NC3CCCc4ccccc43)n2)c(C)n1 (centres undefined),2.739%
26,CC(C)CN(Cc1ccccn1)Cc1ccccc1C(=O)O,-7.566%
27,Cc1cnn(CCNCc2csc(-c3ccc4c(c3)OCO4)n2)c1,-11.61%
28,COCC1CN(S(=O)(=O)N(C)C)Cc2ncn(CC3CC3)c21.O=C(O)C(F)(F)F (centres undefined),108.7%
29,Cc1cc(S(=O)(=O)N2CCCc3ccc(F)cc32)sc1C(=O)O,-10.9%
